Among the data in PubChem BioAssay AID2685 (National Center for Advancing Translational Sciences (NCATS), 2010) are Potency and cell number change values, retold here.

The campaign covered roughly 320,000 compounds. About 2,100 (0.66%) were called active. Inconclusive results (about 53%) are left out. Calls come from the whole dose curve; as a rule, active = well fitted inhibition curve with a large enough effect in the signal ratio, with a control signal flat (not every such curve was filed as active); inconclusive = small, poorly fitted or top-dose-only effect, or effect the other way, or a change in a side signal; inactive = flat fitted curve, though single readings scatter; the % refers to the signal ratio. Shown is part of a subset that was picked to be rich in actives.
Potency is the fitted concentration of half-maximal effect.

The assay is described as follows: qHTS Assay for Lipid Storage Modulators in Drosophila S3 Cells.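 For cell number change: cells counted by Cell Tracker Red CMTPX staining in the red channel.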 To be noted: BODIPY lipid droplet fluorescence, 18-24 h, cells fed with added oleic acid; cell number change: measured here: cell count max response; series mostly up to 46.1 µM. In a few lines: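 Laser-scanning cytometry quantifies lipid droplet accumulation (500–530 nm total intensity; droplet/cell object ratio) in oleic acid-fed (400 uM added) Drosophila S3 cells treated with a concentration series. 20 uM Triacsin C defined 100% inhibition.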
(In general: qHTS replaces the single test concentration by a dilution series.)
On to `C=C(C)CSc1nnc([C@@H](N)Cc2ccccc2)o1`, for which the Potency entry was “inactive” and the cell number change was 2.73%.
For the compound `COC(=O)C1=C(c2ccc(-c3ccccc3)c(F)c2)C[C@@H]2CC[C@H]1N2C(=O)NCC1CC1`, the Potency entry is “inactive” and the cell number change was -12.8%.
`CCOP(=S)(NN(Cc1ccccc1)C(=O)c1ccccc1)OCC`: the Potency is 6.51 µM (active) and the cell number change turned out to be -8.12%.
The like results for `Cc1c(NC(NC(=O)CF)C(Cl)(Cl)Cl)c(=O)n(-c2ccccc2)n1C` (configuration not stated) were, in that order, “inactive” and 8.45%.
The corresponding values for `COc1ccc(Oc2c(C)oc3cc(OC(=O)N(C)C)ccc3c2=O)cc1` are “inactive” and 27.6%.
Turning to `CNC(=S)N1CCN(CCN=Cc2c(O)n(-c3ccc(C)cc3)c(=S)[nH]c2=O)CC1`, the Potency entry is “inactive” and the cell number change is 1%.
For `Cc1cc2oc(=O)cc(-c3cc4ccccc4o3)c2cc1OC(=O)N(C)C`, the Potency was 18.4 µM (active) and the cell number change is 20.3%.
With `O=C(CCN1C(=O)COc2ccccc21)N1CCC2(CC1)OCCO2`, the Potency entry is “inactive” and the cell number change is 1.47%.
For `C=CCn1c(O)c(C(CC)=NCCN2CCN(C(=S)NC)CC2)c(=O)[nH]c1=O`, the Potency result was “inactive” and the cell number change was determined as -0.0083%.
Take `O=C(Nc1ccc(OC(=O)N2CCCC2)cc1)N1CCOCC1`: the Potency result is “inactive” and the cell number change was 2.4%.
With `ON1C2CCCCC2N(O)C1c1ccccc1` (configuration not stated), the Potency entry is “inactive”.
For `COc1ccc(C(=O)N2CCCC2=O)cc1`, the Potency entry is “inactive” and the cell number change was found to be 11.9%.
In the case of `CCCCn1c(=O)c(C(=O)NCCc2ccccc2)c(O)c2ccccc21`, the Potency entry is “inactive” and the cell number change was determined as -5.77%.
The like results for `CCN(CC)CCN=Cc1c(O)n(CCC2=CCCCC2)c(=O)[nH]c1=O` were, in that order, 23.1 µM (active) and 11.2%.
The corresponding values for `O=C1NC(=O)N(Cc2cccs2)C(=O)/C1=C/c1ccc(N2CCOCC2)cc1` are “inactive” and -3.62%.
The like results for `O=C(Nc1ccccc1OC(=O)N1CCCCC1)N1CCCCC1` were, in that order, “inactive” and 3.87%.
Turning to `Cc1cc(C(=O)Nc2ccccc2)nn1C(C)(C)C`, the Potency entry is “inactive” and the cell number change was 13.1%.
For the compound `CCCCn1c(O)c(C(CC)=Nc2ccc(C(=O)O)cc2)c(=O)[nH]c1=O`, the Potency entry was “inactive” and the cell number change is 5.66%.
For the compound `CCCCOc1ccc(CC2C(=O)N(C)C(=O)N(C)C2=O)cc1`, the Potency entry is “inactive” and the cell number change was -19.6%.
Turning to `Cc1cc(OC(C)C(=O)NCC(O)c2ccccc2)c2c3c(c(=O)oc2c1)CCC3` (configuration not stated), the Potency entry was “inactive”.
For the compound `C/C(=N\NC(=S)Nc1ccccc1)c1c(O)n(C)c(=O)n(C)c1=O`, the Potency entry is “inactive”.
`Cc1cc(O)c(CN2CC=C(c3ccccc3)CC2)cc1C(C)C`: the Potency was 18.4 µM (active).
Consider `COc1ccccc1C(=O)C1CCCN(Cc2cnc(C)s2)C1` (configuration not stated), for which the Potency result was “inactive” and the cell number change is 3.73%.
The like results for `CC(=O)N(C1=NCCCS1)c1ccc(Cl)cc1` were, in that order, “inactive” and -2.46%.
On to `COc1ccccc1NC1=NCCS1`, for which the Potency is 25.9 µM (active) and the cell number change is -10.9%.
Consider `Cc1nc2ccccc2c(=O)n1-c1ccc(Cl)c(Cl)c1`, for which the Potency entry was “inactive” and the cell number change was 8.67%.
The corresponding values for `CCCCCCn1c(=O)c(C(=O)Nc2ccncc2)c(O)c2ccccc21` are “inactive” and 15.2%.
With `COc1cc(C=C2C(=O)NC(=O)NC2=O)cc(OC)c1OC`, the Potency entry was “inactive” and the cell number change was 8.46%.
Take `CCC(CC)NCc1c[nH]c2ccccc12`: the Potency result was “inactive” and the cell number change worked out at -0.482%.
The like results for `CCC(C)n1c(O)c(C=NCCN2CCOCC2)c(=O)[nH]c1=S` (configuration not stated) were, in that order, “inactive” and 0.504%.
On to `C=C[C@@H]1C2=CCOC(=O)C2=CO[C@H]1O[C@@H]1O[C@H](CO)[C@@H](O)[C@H](O)[C@H]1O`, for which the Potency entry was “inactive” and the cell number change was -27.7%.
`Cc1ccc(CN2C(=O)CN=C(c3ccccc3)c3ccccc32)cc1`: the Potency was 10.3 µM (active) and the cell number change was 11.7%.
The corresponding values for `Cn1c(O)c(C=NC2CCCCC2)c(=O)[nH]c1=S` are “inactive” and 4.27%.
Regarding `CC(C)CC(NS(=O)(=O)c1ccc2c(c1)oc(=O)n2C)C(=O)NCc1cccnc1` (configuration not stated), the Potency was 1.64 µM (active).
As for `COc1cccc2cc(-c3cc(=O)oc4ccc(OC(=O)N(C)C)cc34)oc12`, the Potency entry is “inactive” and the cell number change is -3.98%.
On to `CCOC(=O)C1=C(N)OC2=C(C(=O)CCC2)[C@]12C(=O)N(CC(N)=O)c1ccccc12`, for which the Potency result is “inactive” and the cell number change was 1.37%.
Consider `CCOC(=O)N(C)c1ccc(C(O)(C(=O)OC)C(F)(F)F)cc1` (configuration not stated), for which the Potency result was “inactive” and the cell number change is 10.8%.
Regarding `CC(c1ccccc1)(c1ccccc1)c1ccncc1`, the Potency result is “inactive” and the cell number change came to 6.39%.
With `O=C1NC(=O)C(Cc2cccs2)C(=O)N1`, the Potency is 25.9 µM (active) and the cell number change came out at -13%.
Turning to `Cc1cc(OC(C)C(=O)NCc2cccnc2)c2c3c(c(=O)oc2c1)CCC3` (configuration not stated), the Potency entry was “inactive” and the cell number change was 14.6%.
The like results for `Cc1cc(NCCN)nc2ccccc12` were, in that order, “inactive” and 15.7%.
The corresponding values for `CCN1CCN(C(=O)Cc2ccccc2OC)CC1` are “inactive” and 5.49%.
As for `NC(=O)CSc1nnc([C@@H](N)Cc2c[nH]c3ccccc23)o1`, the Potency result is “inactive”.
With `O=C(COc1ccc(Cl)cc1)N(c1ccccc1Cl)C1CN2CCC1CC2` (configuration not stated), the Potency result is “inactive” and the cell number change came out at -2.19%.
The corresponding values for `O=C(NCc1cccnc1)Nc1ccccc1Cl` are “inactive” and -20.1%.
As to `Cc1cc(O)c2c(c1)C(=O)C13C(=C2O)C(=O)[C@H]2[C@@H](O)[C@@H]1[C@H]1[C@H](O)[C@@H]3C(=O)C3=C(O)c4c(O)cc(C)cc4C(=O)C312` (some centres not stated), the Potency was 9.2 µM (active) and the cell number change is 19.8%.
In the case of `COc1ccc(CC(C)NC2CCCCCC2)cc1` (configuration not stated), the Potency entry is “inactive” and the cell number change came out at -21%.
As to `COC(=O)C1=C(c2ccc(-c3ccccc3)c(F)c2)C[C@@H]2CC[C@H]1N2C(=O)NCCOc1ccccc1Cl`, the Potency is 14.6 µM (active) and the cell number change was -24.1%.
Turning to `O=C1NC(=S)NC(=O)C1=Cc1cccn1-c1ccc(O)cc1`, the Potency result was “inactive” and the cell number change was -0.957%.
For the compound `COC(=O)C1=C(c2ccccc2OCc2ccccc2)C[C@@H]2CC[C@H]1N2C(=O)NCc1ccc(OC)cc1`, the Potency result was “inactive” and the cell number change came out at -4.45%.
The like results for `Cc1ccsc1C(=O)C1CCCN(CCO)C1` (configuration not stated) were, in that order, “inactive” and -5.68%.
Turning to `COC(=O)C1=C(c2ccccc2OCc2ccccc2)C[C@@H]2CC[C@H]1N2C(=O)NCc1ccc(N(C)C)cc1`, the Potency was 23.1 µM (active) and the cell number change is -7.57%.
Turning to `Cc1ccc(N)c(C(=O)c2ccccc2)c1`, the Potency result was “inactive” and the cell number change is -2.37%.
`COc1cc(/C=C2\C(=O)NC(=O)N(c3ccc(C)cc3)C2=O)cc(OC)c1O`: the Potency result was “inactive” and the cell number change was 15%.
As to `O[C@@H]1CCCC[C@H]1N1CCC(c2ccccc2)CC1`, the Potency was -4.74%.
`CC(C)N1CCC2(CC1)NC(CO)(CO)CO2`: the Potency result was “inactive” and the cell number change was 2.89%.
As to `Cc1cccc(-n2c(/C=C/c3ccccn3)nc3ccccc3c2=O)c1`, the Potency entry is “inactive” and the cell number change amounted to -12.4%.
For `CC1(C)COC(Nc2ccc(Cl)cc2)=N1`, the Potency entry was “inactive” and the cell number change was 0.527%.
As to `O=c1[nH]c(=S)n(C2CC2)c(O)c1C=NCc1cccnc1`, the Potency entry is “inactive” and the cell number change was 11.1%.
For `COc1cccc(N(C(C)=O)C2=NCCCS2)c1`, the Potency result was “inactive” and the cell number change is 4.22%.
For `Cc1cc(/C=C2\C(=O)NC(=O)N(c3ccccc3)C2=O)c(C)n1-c1ccc(C(=O)O)c(Cl)c1`, the Potency result was “inactive” and the cell number change was -8.5%.
As to `COc1ccc(C(=O)C(C)(C)NO)cc1`, the Potency was 3.26 µM (active) and the cell number change stood at -1.48%.
